This is a sample that favours compounds with a hit; in the whole collection about 3.2% have one here.
DENV2 CPE = inhibitors of DENV2 cytopathic effect, primary screen, cell-based, plate reader, single concentration. CPE inhibition, % at 9.99 µM. AID 651640, 2012. DENV2-infected cells, cytopathic effect rescue. hit rate 1.7% among 350,000; in the data active = CPE inhibition above about 20%, passing the limit was not always enough; inconclusive = no clear call, values can overlap the other calls; tested in BHK-21 cells;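 note: 0% = median of neutral control wells and 100% = median of positive control wells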
CaV13 ICDI inh = Disruptors of the CACNA1D IQ motif to Ca2+-dependent inactivation inhibitor domain association, primary screening, Förster resonance energy transfer in intact living …; HEK cells, CFP/YFP FRET ICDI-IQ, plate reader, 10 min; percent FRET-ratio fall versus neutral wells; hit rate 0.098% among 340,000; inhibition, % at 12.3 µM;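 active = mean replicate inhibition of at least 30% and at least 1% of replicates passing that level; inconclusive = only one of the two criteria is met; inactive = neither criterion is met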;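 note: 0% = median of the neutral control wells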
GSIS activator = GLuc luminescence reporter in INS-1E cells, primary screen for activators of glucose-dependent secretion of insulin | INS-1E GLuc reporter insulin secretion, 2-3 h | activation, % at 16.6 µM | hit rate 0.61% among 370,000 | AID 743287, 2014;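 active = lowest replicate activation of at least 40%, so every replicate reaches that level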;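 note: 0% = median of neutral control wells and 100% = median of IBMX positive control wells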
ERAP1 HTS inh = human ERAP1 aminopeptidase inhibitors, primary screen, biochemical, single point, plate reader; inhibition, % at 10.7 µM; Endoplasmic reticulum aminopeptidase 1 (Homo sapiens), Q9NZ08; hit rate 0.15% among 340,000; recombinant ERAP1, Leu-AMC fluorescence, 60 min;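 active = mean replicate inhibition of at least 30%, or all replicates individually reaching that 30% level; inactive = mean below 30% and not every replicate reaching it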;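 note: 0% = neutral control wells and 100% = L-leucinethiol positive control wells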
Target sequence (Q9NZ08 whole entry, looked up): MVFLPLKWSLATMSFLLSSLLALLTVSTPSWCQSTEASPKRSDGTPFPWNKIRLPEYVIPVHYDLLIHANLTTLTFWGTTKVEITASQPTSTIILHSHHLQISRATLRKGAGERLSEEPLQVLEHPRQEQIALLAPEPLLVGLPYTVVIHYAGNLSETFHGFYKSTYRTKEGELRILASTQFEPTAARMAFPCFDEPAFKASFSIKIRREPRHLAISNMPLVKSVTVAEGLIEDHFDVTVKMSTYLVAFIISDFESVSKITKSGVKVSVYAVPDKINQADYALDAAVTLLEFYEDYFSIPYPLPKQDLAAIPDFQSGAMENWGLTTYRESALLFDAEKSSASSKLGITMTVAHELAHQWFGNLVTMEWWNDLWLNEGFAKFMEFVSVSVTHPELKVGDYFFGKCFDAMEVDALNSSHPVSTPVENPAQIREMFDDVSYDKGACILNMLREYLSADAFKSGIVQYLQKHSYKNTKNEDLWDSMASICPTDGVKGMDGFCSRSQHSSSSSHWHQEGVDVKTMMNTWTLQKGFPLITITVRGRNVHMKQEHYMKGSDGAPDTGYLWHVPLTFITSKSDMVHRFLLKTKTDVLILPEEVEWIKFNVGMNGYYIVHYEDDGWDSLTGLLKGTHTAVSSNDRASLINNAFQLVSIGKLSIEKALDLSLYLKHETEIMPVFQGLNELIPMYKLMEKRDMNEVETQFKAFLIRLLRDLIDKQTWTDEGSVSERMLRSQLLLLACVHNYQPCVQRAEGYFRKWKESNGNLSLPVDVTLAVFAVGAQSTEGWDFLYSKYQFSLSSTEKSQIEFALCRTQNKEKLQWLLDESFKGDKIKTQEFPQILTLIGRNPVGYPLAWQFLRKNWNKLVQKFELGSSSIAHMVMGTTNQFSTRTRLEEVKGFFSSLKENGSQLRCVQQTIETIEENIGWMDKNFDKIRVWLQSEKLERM
rRNA inh HTS = reduced GFP signal of wild-type E. coli, primary screen, bacterial rRNA inhibitor project, GFP/RFP fluorescence, OD600, single point; E. coli WT GFP vs humanized-ribosome RFP mutants, 24 h; stronger effect = lower value; DMSO median 0, no signal -100; GFP signal change (wild-type ribosome), % (no concentration beside the values); hit rate 1.6% among 350,000; AID 720706, 2013;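 active = significant combined selectivity score with lowered wild-type GFP, culture density cut under 30%, mutant RFP and density less affected; inactive = any of these conditions unmet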
PGC1a acetyl inh = inhibitors of PGC1a acetylation signal, primary screen, cell-based, U2OS, AlphaScreen, inhibitor mode; inhibition, % at 15.6 µM; hit rate 0.17% among 350,000; AlphaScreen anti-acetyl-lysine; with virally co-expressed GCN5 acetyltransferase;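 active = every replicate shows inhibition of at least 40%; inconclusive = mean inhibition at least 40% but some replicate below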;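 note: 0% = neutral control wells and 100% = positive control wells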
Active calls of the source: *; ? = inconclusive; / = not tested or not shown.

SMILES	DENV2 CPE	CaV13 ICDI inh	GSIS activator	ERAP1 HTS inh	rRNA inh HTS	PGC1a acetyl inh
CC(=O)N/C(=C\c1ccccc1)C(=O)OCC(=O)NC1CCCC1	21*	-4	12	-1	6	4
C[C@@H]1CN([C@H](C)CO)C(=O)c2ccccc2-c2ccccc2CO[C@@H]1CN(C)CC1CC1	/	/	14	/	2	/
Cc1ccccc1OCCCN1CCC(C(O)(c2ccccc2)c2ccccc2)CC1	-1	-12	/	-2	-55	/
O=C(CCCN1C(=O)S/C(=C\C=C\c2ccccc2)C1=O)Nc1ccc(C(=O)O)cc1	12	-3	-11	7	-6	0
C[C@@H]1CCCCO[C@@H](CN(C)CC2CCCCC2)[C@@H](C)CN([C@@H](C)CO)C(=O)c2cc(NC(=O)Nc3cccc4ccccc34)ccc2O1	7	/	-15	-2	-4	-19
Cc1ccc(S(=O)(=O)N(C)C[C@@H]2Oc3ccc(NC(=O)CCC(F)(F)F)cc3CC(=O)N([C@@H](C)CO)C[C@H]2C)cc1	8	/	-8	-1	-4	3
Cc1ccc(S(=O)(=O)Oc2ccccc2/C=N/Nc2ccc(C(=O)O)cc2)cc1	-3	-1	0	4	-33*	-6
CCCC#Cc1ccc([C@H]2[C@@H](CO)N3C(=O)CN(C(=O)NC4CCCC4)C[C@@H]23)cc1	31*	/	-2	-1	2	-16
CCOc1ccc(-n2c(N)c(C(=O)NCc3ccco3)c3nc4ccccc4nc32)cc1	/	/	/	/	/	8
C[C@@H]1CN([C@H](C)CO)C(=O)Cc2cc(NC(=O)c3ccncc3)ccc2O[C@H]1CN(C)C(=O)Nc1ccc(C(F)(F)F)cc1	23*	/	11	1	1	0
CO[C@@H]1CN(C)C(=O)c2ccc(NC(=O)C3CCC3)cc2OC[C@@H](C)N(Cc2ccncc2)C[C@H]1C	0	/	-4	-1	-3	-4
NC(=O)[C@@H]1CC2(CC(c3cccc(NC(=O)COc4ccc(Cl)cc4)c3)=NO2)CN1C(=O)COc1ccc(Cl)cc1 (stereo partly specified)	?	-10	-3	-3	0	3
COc1ccccc1CCn1cnc(-c2cccc(F)c2)c1CC(C)C	15	-4	141*	-3	-53	/
CC(C)NC(=O)Nc1ccc2c(c1)C(=O)N(C)C[C@@H](C)[C@@H](CN(C)C(=O)NC(C)C)O2	/	/	11	/	1	/
Nc1c(C(=O)c2ccccc2)sc2nsc(SCCN3CCOCC3)c12	-4	-93	-23	3	-27*	-32
C[C@H]1CN([C@@H](C)CO)C(=O)CCCn2cc(nn2)CO[C@H]1CN(C)S(=O)(=O)c1ccc(Oc2ccccc2)nc1	-3	/	-1	0	-3	5
COC(=O)C[C@H]1CC[C@@H]2[C@H](COc3ccc(NC(=O)c4ccc(OC)cc4)cc3C(=O)N2C)O1	-3	/	12	0	-4	1
COc1ccc(NC(=O)C(C2CC2)n2c(=O)c(-c3cc4ccccc4[nH]3)nc3ccccc32)cc1 (stereo unspecified)	1	-33	/	2	6	/
CCCCNC(=O)c1cc2c(C)cc(C)cc2[nH]1	57*	5	2	-1	-22*	/
Cc1onc(-c2ccccc2)c1NC(=O)Nc1ccc(OC(F)F)cc1	1	-5	-10	-1	-22*	0
COc1ccc(CC(=O)NNC(=O)COc2ccc(C)cc2)cc1S(=O)(=O)N1CCOCC1	40*	-6	16	-2	9	18
Cc1cc(N2C(=O)C(O)=C(C(=O)c3ccc(C)o3)C2c2cccc(Cl)c2)no1 (stereo unspecified)	-6	-5	/	2	-14	-7
O=C(N/N=C/c1cccn1-c1ccc([N+](=O)[O-])cc1)c1cccnc1	116*	-4	1	7	14	6
CNC[C@@H]1Oc2ccc(NS(=O)(=O)c3ccc(C)cc3)cc2CC(=O)N([C@@H](C)CO)C[C@@H]1C	18	/	-3	-1	5	3
Cc1cccc(CSCC(=O)N2CCN(S(=O)(=O)c3ccccc3C#N)CC2)c1	10	-5	/	-1	-16*	-2
SMILES	DENV2 CPE	CaV13 ICDI inh	GSIS activator	ERAP1 HTS inh	rRNA inh HTS	PGC1a acetyl inh
Cc1cccc(S(=O)(=O)N2CCCCN3[C@@H](CO)[C@H](c4ccc(C#CC(C)C)cc4)[C@@H]3C2)c1	-9	/	-6	5	-42*	3
N#CCCN(Cc1ccccc1)C(=O)c1cccs1	11	-5	40*	-1	-2	5
COc1ccccc1NC(=O)N1CCCCN2[C@H](CO)[C@H](c3ccc(C#Cc4ccccc4)cc3)[C@@H]2C1	25*	/	-23	1	6	2
CC(C)c1nc2sc3c(NCc4ccccc4)ncnc3c2c2c1COC(C)(C)C2	/	/	/	/	/	1
C[C@H]1CN([C@@H](C)CO)C(=O)Cc2cc(NS(=O)(=O)c3cccs3)ccc2O[C@H]1CN(C)Cc1ccc(-c2ccccc2)cc1	-21	/	-17	0	1	2
CNc1nc(NN)nc(Nc2ccccc2)n1	-2	-19	-2	1	4	2
O=C1ON=C(c2ccccc2[N+](=O)[O-])/C1=C/c1cccc([N+](=O)[O-])c1O	-1	-2	10	65*	11	9
Cc1cccc(C2Nc3ccccc3C(=O)N2c2ccccc2)n1 (stereo unspecified)	-2	-6	17	3	-4	4
C[C@@H]1CCCCO[C@@H](CN(C)Cc2ccccc2)[C@@H](C)CN([C@H](C)CO)C(=O)c2cc(NC(=O)Nc3ccccc3)ccc2O1	-8	/	21	3	3	4
COc1ccc(S(=O)(=O)Nc2ccc3c(c2)C(=O)N([C@@H](C)CO)C[C@H](C)[C@@H](CN(C)C(=O)c2ccncc2)OCCCC[C@@H](C)O3)cc1	3	/	-7	1	0	-1
C[C@H](CO)N1C[C@H](C)[C@H](CN(C)S(=O)(=O)c2cccs2)Oc2ccc(NS(C)(=O)=O)cc2C1=O	/	/	5	2	1	4
Cc1cc(C(=O)CSc2ncnc3ccccc23)c(C)n1C1CC1	28*	-2	-1	-1	10	0
CC1CC1C(=O)OCC(=O)Nc1ccc(N=Nc2ccccc2)cc1 (stereo unspecified)	-2	-2	-22	0	-18*	/
OCCNc1nc(-c2ccccc2)c2cc(Cl)ccc2n1	/	-3	48*	-29	-20	2
